{"source": "PubChem BioAssay (NCI)", "assay_in_all_cases": "NCI-60 one-dose screen, 48 h (100 = growth as untreated, 0 = no growth, -100 = all killed)", "details_in_all_cases": "10 µM", "key": {"[1]": {"system": "MALME-3M melanoma"}, "[2]": {"system": "MDA-MB-231 breast"}, "[3]": {"system": "RXF 393 renal"}, "[4]": {"system": "M14 melanoma"}, "[5]": {"system": "SK-MEL-5 melanoma"}, "[6]": {"system": "LOX IMVI melanoma"}, "[7]": {"system": "SK-MEL-28 melanoma"}, "[8]": {"system": "SN12C renal"}, "[9]": {"system": "MOLT-4 leukemia"}, "[10]": {"system": "OVCAR-5 ovarian"}, "[11]": {"system": "OVCAR-4 ovarian"}, "[12]": {"system": "SK-OV-3 ovarian"}, "[13]": {"system": "IGROV1 ovarian"}, "[14]": {"system": "HS 578T breast"}, "[15]": {"system": "NCI/ADR-RES ovarian"}, "[16]": {"system": "T-47D breast"}, "[17]": {"system": "SW-620 colon"}, "[18]": {"system": "MCF7 breast"}, "[19]": {"system": "HCT-116 colon"}, "[20]": {"system": "KM12 colon"}}, "note": "This is part of a sample that, as a whole, favours compounds with a hit. Of some 83,000 tested, about 20% had one in any assay.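 Cell lines were cultured in 96-well plates, exposed to a single compound concentration, and assessed for percent growth 48 hours later.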 Unmarked numbers belong to inactive results. The source made the active and inactive calls. Rule for the calls: active = growth percent below 10; inactive = the rest."}
{"molecule": "CC1=C2C(=C[C@@](C)(C=O)[C@@H]2O)C(=O)[C@](C)(O)C12CC2", "values": [{"measurement": "growth", "setting": "[1]", "result": "-32.6% (active)"}, {"measurement": "growth", "setting": "[2]", "result": 14, "unit": "%"}, {"measurement": "growth", "setting": "[3]", "result": "-77% (active)"}, {"measurement": "growth", "setting": "[4]", "result": "2% (active)"}, {"measurement": "growth", "setting": "[5]", "result": "-79.5% (active)"}, {"measurement": "growth", "setting": "[6]", "result": "2.16% (active)"}, {"measurement": "growth", "setting": "[7]", "result": "-8.99% (active)"}, {"measurement": "growth", "setting": "[8]", "result": 26.1, "unit": "%"}, {"measurement": "growth", "setting": "[9]", "result": 16.5, "unit": "%"}, {"measurement": "growth", "setting": "[10]", "result": "6.05% (active)"}, {"measurement": "growth", "setting": "[11]", "result": 19.3, "unit": "%"}, {"measurement": "growth", "setting": "[12]", "result": 11.1, "unit": "%"}, {"measurement": "growth", "setting": "[13]", "result": "9.24% (active)"}, {"measurement": "growth", "setting": "[14]", "result": 33.5, "unit": "%"}, {"measurement": "growth", "setting": "[15]", "result": "1.41% (active)"}, {"measurement": "growth", "setting": "[16]", "result": 11.7, "unit": "%"}, {"measurement": "growth", "setting": "[17]", "result": 10.1, "unit": "%"}, {"measurement": "growth", "setting": "[18]", "result": "3.05% (active)"}, {"measurement": "growth", "setting": "[19]", "result": "6.13% (active)"}, {"measurement": "growth", "setting": "[20]", "result": 27.4, "unit": "%"}]}
{"molecule": "CC(=O)O[C@@H]1[C@@H]2O[C@H]2[C@@](C)(O)C(=O)[C@@H](C)C/C=C/[C@H]2[C@@H]3O[C@]3(C)[C@@H](C)C3[C@H](Cc4ccccc4)NC(=O)[C@@]312", "note": "(stereo not given in full)", "values": [{"measurement": "growth", "setting": "[1]", "result": 71, "unit": "%"}, {"measurement": "growth", "setting": "[2]", "result": 22, "unit": "%"}, {"measurement": "growth", "setting": "[3]", "result": 20.3, "unit": "%"}, {"measurement": "growth", "setting": "[4]", "result": 65.2, "unit": "%"}, {"measurement": "growth", "setting": "[5]", "result": 71, "unit": "%"}, {"measurement": "growth", "setting": "[6]", "result": 14.7, "unit": "%"}, {"measurement": "growth", "setting": "[7]", "result": 71, "unit": "%"}, {"measurement": "growth", "setting": "[8]", "result": 62.6, "unit": "%"}, {"measurement": "growth", "setting": "[9]", "result": 67.9, "unit": "%"}, {"measurement": "growth", "setting": "[10]", "result": 96.3, "unit": "%"}, {"measurement": "growth", "setting": "[11]", "result": 55.8, "unit": "%"}, {"measurement": "growth", "setting": "[12]", "result": 22.9, "unit": "%"}, {"measurement": "growth", "setting": "[13]", "result": 54.7, "unit": "%"}, {"measurement": "growth", "setting": "[14]", "result": "4.92% (active)"}, {"measurement": "growth", "setting": "[15]", "result": 82, "unit": "%"}, {"measurement": "growth", "setting": "[16]", "result": 33.6, "unit": "%"}, {"measurement": "growth", "setting": "[17]", "result": 55.5, "unit": "%"}, {"measurement": "growth", "setting": "[18]", "result": 56.8, "unit": "%"}, {"measurement": "growth", "setting": "[19]", "result": 54.9, "unit": "%"}, {"measurement": "growth", "setting": "[20]", "result": 66.6, "unit": "%"}]}
